# HCMV inh: qHTS Assay for inhibitors of the human cytomegalovirus (HCMV); AID 1259415, 2018; HFF cells, HCMV-luciferase reporter, 72 h; stronger effect = lower value; activity change, negative = inhibition, % at 57.5 µM; hit rate 4.5% among 410,000; in the data active = activity change below about -60%; inconclusive = no clear call, values can overlap the other calls; inactive = above about -39%
#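 Cell-based, HFFs, 1000 cells/well, 16 h 37C; cpds in DMSO + HCMV-luc, MOI 1 PFU/cell; 72 h 37C; OneGlo luminescence after 5 min RT; norm. to buffer vs Salinomycin 10uM.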
# FMDV antiviral: High Throughput Screening for Foot and Mouth Disease Virus Antivirals; FMDV antiviral cell-based qHTS; Potency, µM (top dose mostly 57.9 µM), inactives show at the highest dose activity change, negative = inhibition, most hits filed as inhibitors; hit rate 1.2% among 410,000; AID 1159524, 2015; calls by dose curve; tested in HEK293T cells; note: read-out not given here; potency is the fitted concentration of half-maximal effect; nearly all actives have a fitted effect of over 45% in size
# HCV inh: qHTS Assay for Inhibitors of Hepatitis C Virus (HCV). Huh7.5.1 HCVcc-Cre infection, luciferase reporter, 44 h. hit rate 3.4% among 340,000. Potency, µM (titrated, usually from 41.8 µM), for the others: at the top dose activity change, negative = inhibition, most hits filed as inhibitors; note: potency is the fitted concentration of half-maximal effect
#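 A cell-based infection assay in which seeded cells (1,000 per well) receive test compound after 4 h, are inoculated with HCVcc-Cre at approximately 0.5 moi, and are incubated 44 h before luminescence detection.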
# AmpC inh detg: qHTS Inhibitors of AmpC Beta-Lactamase (assay with detergent). AmpC hydrolysis of nitrocefin, absorbance 480 nm, 0.01% Triton. Potency, µM (series often up to 114 µM), for the others: at the highest dose activity change, negative = inhibition, hits mostly inhibitors. P00811. hit rate 0.041% among 370,000;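 note: potency is the fitted concentration of half-maximal effect; 0% = no-compound wells and -100% = no-enzyme wells; nearly all actives have a fitted effect of over 25% in size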
# Target sequence (P00811 whole entry, looked up): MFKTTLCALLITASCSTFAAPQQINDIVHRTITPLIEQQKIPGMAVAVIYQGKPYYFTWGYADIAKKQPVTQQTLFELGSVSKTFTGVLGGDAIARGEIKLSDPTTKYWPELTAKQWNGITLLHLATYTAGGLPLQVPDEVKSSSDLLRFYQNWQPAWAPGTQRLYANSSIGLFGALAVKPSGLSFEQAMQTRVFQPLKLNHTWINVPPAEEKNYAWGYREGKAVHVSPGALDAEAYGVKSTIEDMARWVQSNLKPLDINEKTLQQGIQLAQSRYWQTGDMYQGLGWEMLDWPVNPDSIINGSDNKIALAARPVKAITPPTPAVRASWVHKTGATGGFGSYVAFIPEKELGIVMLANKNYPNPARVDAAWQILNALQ
#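 20 mM phosphate pH 7.0 + 0.01% (detergent screen) or 0.0001% Triton X-100; 5.3 nM AmpC reagent; cpd preinc 15 min RT; nitrocefin (800 uM stock) to start; A480 q20 s × 4 min; Activity was normalised to no-enzyme and no-compound control wells.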
# AmpC no deterg: qHTS Inhibitors of AmpC Beta-Lactamase (assay without detergent). hit rate 0.52% among 330,000. Potency, µM (doses to about 57.1 µM), for inactives: top-dose activity change, negative = inhibition, hits mostly inhibitors. AmpC nitrocefin hydrolysis, absorbance 480 nm, 0.0001% Triton;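 note: potency is the fitted concentration of half-maximal effect; plate controls were no compound for no effect and no enzyme for full effect; nearly all actives have a fitted effect of over 20% in size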
#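 20 mM phosphate pH 7.0 + 0.01% (detergent screen) or 0.0001% Triton X-100; 5.3 nM AmpC reagent; cpd preinc 15 min RT; nitrocefin (800 uM stock) to start; A480 q20 s × 4 min; Activity was normalised to no-enzyme and no-compound control wells.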
# Starred values were filed as active, the others as inactive; ? = inconclusive; nt = not tested or not shown; ! = repeats disagree; [ ] = dose if it differs, or a comment. Most compounds without a hit are left out; they make up all but 7.3% or so of the library. Unless noted, calls come from the whole dose curve; as a rule, active = well fitted curve in the direction sought with a large enough effect; inconclusive = small, poorly fitted or top-dose-only effect, or another doubt; inactive = no such curve, though single readings can be large; an effect the other way counts as inactive or inconclusive. Unless noted, % is set by controls: 0 for no effect and ±100 for the full control effect.
SMILES,HCMV inh,FMDV antiviral,HCV inh,AmpC inh detg,AmpC no deterg
Cc1cccc(Cn2ccn(Cc3ccc(Cl)cc3)c(=O)c2=O)c1,-62.1*,-2.3%,nt,19.5%,nt
CN1CCN(S(=O)(=O)c2ccc(N(C)Cc3ccc(OC(F)F)cc3)c([N+](=O)[O-])c2)CC1,?,?,11.2µM*,-9.0%,165.0%
CCOC(=O)c1c(C)c(-c2ccccc2)n(CC(=O)Nc2cc(OC)cc(OC)c2)c1C,-30.2,?,nt,-1.6%,nt
CCOC(=O)c1ccc(NC(=O)CCc2nc(-c3cccc(C)c3)no2)cc1,-32.2,?,8.91µM*,-0.6%,-1.4%
CCc1nnc(SCC(=O)N(C)c2ccccc2)c2cc3sccc3n12,-66.7*,?,nt,15.0%,nt
CCOc1ccc(-n2c(SCC(=O)Nc3cc(C)on3)nc3c([nH]c4ccccc43)c2=O)cc1,-35.1,-15.8%,22.4µM*,?,-26.1%
COCCn1c(/C=C/c2ccccc2)nc2ccccc21,5.8,65.9%,32.7%,-10.9%,-27.5%
CC(OC(=O)c1cc[n+]([O-])cc1)C(=O)NCc1ccccc1 (stereo not given),-13.7,-4.6%,14.4%,-6.6%,1.4%
Cc1nc2ccccc2c2oc(C(=O)N3CCc4ccccc43)cc12,nt,nt,nt,6.5%,-12.9%
CC(=O)c1cccc(NC(=O)c2ccc(N(Cc3ccc(C)cc3)S(C)(=O)=O)cc2)c1,-6.8,?,12.6µM*,-5.4%,3.7%
O=C1C(=O)N(CCS(=O)(=O)c2ccccc2)c2ccc(Cl)cc21,-38.5,-5.1%,15.6%,-14.7%,-28.2%
CCOc1ccc(N2CC(NC(=O)C3CCCC3)CC2=O)cc1 (stereo not given),32.9,-7.8%,nt,-2.9%,nt
CCOC(=O)Cn1c(S(=O)(=O)Cc2ccc(Cl)cc2)nc(-c2ccccc2)c1-c1ccccc1,?,-17.8%,35.5µM*,?,-14.3%
O=Cc1coc([B-](F)(F)F)c1,35.0,nt,nt,nt,nt
CC(C)(C)c1nn(-c2ccccc2)c2[nH]c(=O)c(CNCc3ccc4c(c3)OCO4)cc12,-32.2,nt,-27.6%,-4.3%,25.1%
O=C(c1ccc2c(c1)OCO2)N1CC(=O)N2[C@H](C1)[C@@H](c1ccc(Br)cc1)[C@@H]2CO,-4.3,nt,nt,nt,nt
c1ccc(C[C@H]2CN=C(Nc3ccccc3)N2CCCC2CCCCC2)cc1,-61.0*,-18.5%,3.98µM*,nt,-13.3%
COC(=O)[C@]1(C)CCC[C@@]2(C)C3CC[C@@]4(C)C[C@]3(CCC21)CC(=O)N4Cc1ccc(OC)cc1 (stereo not given in full),6.3,?,12.6µM*,5.4%,64.8%
COc1cc(OC)cc(C(=O)NC(=S)NNC(=O)c2cnccn2)c1,-88.8*,-0.8%,?,0.1%,-1.9%
COc1cc(O)c2c(c1)C(=O)c1cc(C)cc(O)c1C2=O,nt,1.1%,nt,nt,nt
O=C(O)CCSc1nnc(COc2cccc3ccccc23)n1-c1cccc(Cl)c1,-99.0*,6.3%,10.3%,-8.5%,43.3%
CC1CCN(c2nc3nonc3nc2Nc2ccc(F)cc2)CC1,?,28.2µM*,11.2µM*,1.1%,-24.9%
COc1ccc(NS(=O)(=O)c2cc(OC)ccc2NC(=O)c2cc(C)oc2C)cc1,23.5,0.0%,4.47µM*,-13.7%,-14.7%
CN1C(=O)c2cccc(NCCCN3C(=O)c4ccccc4C3=O)c2C1=O,27.2,3.5%,10.2%,-6.1%,-7.3%
Cc1ccc(NC(=O)C2C(c3ccccc3)C2(Cl)Cl)c(C)c1 (stereo not given),?,0.0%,?,-1.0%,28.2µM*
SMILES,HCMV inh,FMDV antiviral,HCV inh,AmpC inh detg,AmpC no deterg
COc1ccc(-c2cc(C3CCN(Cc4ccc([N+](=O)[O-])cc4)CC3)[nH]n2)cc1,?,?,?,8.7%,1.5%
CCOc1ccc2ccccc2c1C1NC(=O)N(C)C(C)=C1C(=O)OCCOC (stereo not given),0.0,-7.8%,-7.7%,-8.6%,36.1%
COc1cc(/C=C/[N+](=O)[O-])ccc1OCc1cccc(C(=O)O)c1,nt,10µM*,-4.1%,-0.9%,-56.7%
CCOC(=O)C1(Cc2cccc(F)c2)CCN(Cc2c(C)nn(CC)c2C)CC1,?,?,12.6µM*,1.4%,47.3%
CC1CCN(c2c(NCC3CCC(C(=O)Nc4ccccn4)CC3)c(=O)c2=O)CC1 (stereo not given),-12.7,5.8%,-0.6%[8.37 µM],?,-16.0%
CCOC(=O)CNC(=O)C1c2cc(OC)c(OC)cc2C(=O)N(C)C1c1ccccc1F (stereo not given),40.4,-10.8%,2.0%,-1.4%,16.4%
C[C@H](CO)N1C[C@H](C)[C@@H](CN(C)C)Oc2c(NC(=O)C3CC3)cccc2C1=O,-21.5,27.9%,3.16µM*,nt,-12.9%
Cc1noc(C)c1CC(=O)N1CCOc2c(cc(-c3nc4ccccc4s3)cc2OC2CCOC2)C1 (stereo not given),nt,-8.7%,nt,nt,nt
COc1ccc(NC(=O)N(C)C[C@H]2Oc3ccc(NS(=O)(=O)c4c(C)noc4C)cc3C(=O)N([C@H](C)CO)C[C@@H]2C)cc1,11.9,-9.7%,16.9%,nt,33.5%
CC(C)C(=O)Nc1ncc(Cc2cccc(Cl)c2)s1,-68.6*,-20.3%,-8.7%,0.6%,-27.2%
CCOc1ccc(CCNC(=O)CN2CCN(Cc3ccc(F)cc3)C2=O)cc1OCC,-27.9,-20.2%,?,-9.7%,63.2%
Cc1ccc(C)c(NC(=S)N2CCC(NC(=O)c3cccc(F)c3)CC2)c1,6.2,-9.9%,8.4%,-6.6%,-0.9%
Cc1cccc(Oc2nc(-c3ccccn3)nc3ccccc23)c1,-72.3*,-11.7%,?,1.5%,82.6%
C[C@H]1[C@@H](NS(=O)(=O)c2ccc(C#N)cc2)CC[C@@]23CCCN2C(=O)CCC[C@@H]13,6.2,nt,nt,nt,nt
CCc1ccccc1NC(=O)CN1C(=O)c2cccnc2Oc2ccc(Cl)cc21,0.0,0.0%,nt,-4.4%,nt
Nc1ccc(SCc2cccnc2)cc1,-28.3,15.3%,2.9%,-5.1%,-5.2%
Cc1nn2c(N3CCOCC3)cc(C(C)(C)C)nc2c1-c1ccccc1,31.1,-13.5%,-7.4%,2.2%,-7.4%
CCc1nn2c(=O)c(S(=O)(=O)Nc3ccc(C(C)C)cc3)c(C)nc2s1,-63.8*!,-26.1%,-10.5%,-18.7%,54.9%
CCN(CC)c1ccc(S(=O)(=O)N2CCOCC2)cc1NC(=O)CN1CCc2ccccc2C1,-69.5*,?,?,6.1%,112.7%
Cc1cccc(C)c1NC(=O)CN(C)C(=O)c1cccc(S(=O)(=O)N2CCN(c3ccc(F)cc3)CC2)c1,-87.1*,?,?,-4.7%,176.7%
Cn1cc(-c2cc3c(Nc4ccc(OC(F)(F)F)cc4)nccc3[nH]2)cn1,-65.3*,nt,nt,nt,nt
CCOC(=O)C1CCCN(C(=O)CCCn2c(=O)c3cccn3c3cccnc32)C1 (stereo not given),-12.5,-21.8%,0.4%,-1.0%,19.1%
